Laboratory results as given in the supplement of paper PMC9262897, “Low-cost anti-mycobacterial drug discovery using engineered E. coli” (Nature Communications, 2022).
Structures can show the parent of a compound that is named as a salt. ± gives the standard deviation of the averaged measurements.

system: E. coli TESEC Mtb DapB; assay: growth (OD600 after 10 h); higher = more growth (less inhibition); conditions: arabinose induction (level): High; compound 0.1 mM; raw OD600 reference: median of DMSO wells […], cell-free background 0.041
Protocol: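 TESEC E. coli strains in which the native enzyme is deleted and replaced by arabinose-inducible Mtb Asd, DapB, CysH or TrpD, each grown in its selective medium. Strains were screened against the Prestwick library at 0.1 mM and 1% DMSO in 384-well format at low and high arabinose induction. Growth is read as OD600 after 10 h in triplicate.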

In order of rising growth:
1. CC(C)COCC(CN(Cc1ccccc1)c1ccccc1)N1CCCC1 (stereo not given) [Bepridil hydrochloride]  0.0467 ± 0.0011
2. C=C1c2cccc(O)c2C(O)=C2C(=O)[C@]3(O)C(O)=C(C(N)=O)C(=O)[C@@H](N(C)C)[C@@H]3[C@@H](O)[C@H]12 [Methacycline hydrochloride]  0.0592 ± 0.0012
3. CC(=O)O[C@]1(C(C)=O)CC[C@H]2[C@@H]3C=C(Cl)C4=CC(=O)[C@@H]5C[C@@H]5[C@]4(C)[C@H]3CC[C@@]21C [Cyproterone acetate]  0.135 ± 0.01
4. CNCCC(Oc1ccc(C(F)(F)F)cc1)c1ccccc1 (stereo not given) [Fluoxetine hydrochloride]  0.142 ± 0.036
5. c1cnc(N2CCN(Cc3ccc4c(c3)OCO4)CC2)nc1 [Piribedil hydrochloride]  0.178 ± 0.01
6. CCC(C)n1ncn(-c2ccc(N3CCN(c4ccc(OCC5COC(Cn6cncn6)(c6ccc(Cl)cc6Cl)O5)cc4)CC3)cc2)c1=O (stereo not given) [Itraconazole]  0.182 ± 0.035
7. COc1c2occc2c(OC)c2c(=O)cc(C)oc12 [Khellin]  0.182 ± 0.0039
8. COc1ccc([C@@H]2Sc3ccccc3N(CCN(C)C)C(=O)[C@@H]2OC(C)=O)cc1 [Diltiazem hydrochloride]  0.184 ± 0.035
9. CC1=C(/C=C/C(C)=C/C=C/C(C)=C/C(=O)O)C(C)(C)CCC1 [Retinoic acid]  0.186 ± 0.0028
10. CCCOc1ccc(C(=O)OCCN(CC)CC)cc1N [Proparacaine hydrochloride]  0.187 ± 0.0041
11. CN(C)CCC(c1ccc(Cl)cc1)c1ccccn1 (stereo not given) [Chlorpheniramine maleate]  0.187 ± 0.012
12. NC[C@@H]1O[C@H](O[C@H]2[C@@H](O)[C@H](O[C@@H]3[C@@H](O)[C@H](N)C[C@H](N)[C@H]3O[C@H]3O[C@H](CO)[C@@H](O)[C@H](O)[C@H]3N)O[C@@H]2CO)[C@H](N)[C@@H](O)[C@@H]1O [Paromomycin sulfate]  0.195 ± 0.0097
13. CN1CCN(CCCN2c3ccccc3Sc3ccc(S(=O)(=O)N(C)C)cc32)CC1 [Thioproperazine dimesylate]  0.2 ± 0.024
14. O=C(Cn1ccnc1[N+](=O)[O-])NCCO [Etanidazole]  0.202 ± 0.006
15. Cn1cnc([N+](=O)[O-])c1Sc1ncnc2[nH]cnc12 [Azathioprine]  0.202 ± 0.016
16. COc1ccc(-c2ccc(=N)n(CCCC(=O)O)n2)cc1 [Gabazine bromide]  0.206 ± 0.0056
17. CC(=O)OCC(=O)[C@@]1(O)CC[C@H]2[C@@H]3CCC4=CC(=O)CC[C@]4(C)[C@H]3[C@@H](O)C[C@@]21C [Cortisol acetate]  0.213 ± 0.0036
18. Nc1nc(O)c2ncn(CCC(CO)CO)c2n1 [Penciclovir]  0.226 ± 0.013
19. N[C@@H](Cc1cc(I)c(Oc2ccc(O)c(I)c2)c(I)c1)C(=O)O [Liothyronine]  0.232 ± 0.0046
20. Nc1nc(Cl)nc2c1ncn2[C@H]1C[C@H](O)[C@@H](CO)O1 [Cladribine]  0.244 ± 0.046

same assay, conditions: arabinose induction (level): Low; compound 0.1 mM; raw OD600 reference: median of DMSO wells 0.227, cell-free background 0.041

In order of falling growth:
1. N[C@@H](Cc1cc(I)c(Oc2ccc(O)c(I)c2)c(I)c1)C(=O)O [Liothyronine]  0.264 ± 0.017
2. NC[C@@H]1O[C@H](O[C@H]2[C@@H](O)[C@H](O[C@@H]3[C@@H](O)[C@H](N)C[C@H](N)[C@H]3O[C@H]3O[C@H](CO)[C@@H](O)[C@H](O)[C@H]3N)O[C@@H]2CO)[C@H](N)[C@@H](O)[C@@H]1O [Paromomycin sulfate]  0.26 ± 0.034
3. COc1c2occc2c(OC)c2c(=O)cc(C)oc12 [Khellin]  0.253 ± 0.1
4. CN1CCN(CCCN2c3ccccc3Sc3ccc(S(=O)(=O)N(C)C)cc32)CC1 [Thioproperazine dimesylate]  0.249 ± 0.0047
5. Nc1nc(O)c2ncn(CCC(CO)CO)c2n1 [Penciclovir]  0.244 ± 0.02
6. O=C(Cn1ccnc1[N+](=O)[O-])NCCO [Etanidazole]  0.232 ± 0.0081
7. CCCOc1ccc(C(=O)OCCN(CC)CC)cc1N [Proparacaine hydrochloride]  0.231 ± 0.021
8. CN(C)CCC(c1ccc(Cl)cc1)c1ccccn1 (stereo not given) [Chlorpheniramine maleate]  0.23 ± 0.0095
9. CC1=C(/C=C/C(C)=C/C=C/C(C)=C/C(=O)O)C(C)(C)CCC1 [Retinoic acid]  0.2256 ± 0.00047
10. Cn1cnc([N+](=O)[O-])c1Sc1ncnc2[nH]cnc12 [Azathioprine]  0.226 ± 0.019
11. CCC(C)n1ncn(-c2ccc(N3CCN(c4ccc(OCC5COC(Cn6cncn6)(c6ccc(Cl)cc6Cl)O5)cc4)CC3)cc2)c1=O (stereo not given) [Itraconazole]  0.217 ± 0.017
12. COc1ccc([C@@H]2Sc3ccccc3N(CCN(C)C)C(=O)[C@@H]2OC(C)=O)cc1 [Diltiazem hydrochloride]  0.211 ± 0.056
13. Nc1nc(Cl)nc2c1ncn2[C@H]1C[C@H](O)[C@@H](CO)O1 [Cladribine]  0.209 ± 0.018
14. COc1ccc(-c2ccc(=N)n(CCCC(=O)O)n2)cc1 [Gabazine bromide]  0.208 ± 0.021
15. CC(=O)OCC(=O)[C@@]1(O)CC[C@H]2[C@@H]3CCC4=CC(=O)CC[C@]4(C)[C@H]3[C@@H](O)C[C@@]21C [Cortisol acetate]  0.206 ± 0.011
16. c1cnc(N2CCN(Cc3ccc4c(c3)OCO4)CC2)nc1 [Piribedil hydrochloride]  0.202 ± 0.013
17. CNCCC(Oc1ccc(C(F)(F)F)cc1)c1ccccc1 (stereo not given) [Fluoxetine hydrochloride]  0.132 ± 0.0058
18. CC(=O)O[C@]1(C(C)=O)CC[C@H]2[C@@H]3C=C(Cl)C4=CC(=O)[C@@H]5C[C@@H]5[C@]4(C)[C@H]3CC[C@@]21C [Cyproterone acetate]  0.131 ± 0.011
19. C=C1c2cccc(O)c2C(O)=C2C(=O)[C@]3(O)C(O)=C(C(N)=O)C(=O)[C@@H](N(C)C)[C@@H]3[C@@H](O)[C@H]12 [Methacycline hydrochloride]  0.0603 ± 0.0025
20. CC(C)COCC(CN(Cc1ccccc1)c1ccccc1)N1CCCC1 (stereo not given) [Bepridil hydrochloride]  0.04587 ± 0.00031
